From PubChem BioAssay (EPA / NIEHS)
Records with an inconclusive call do not appear. Activity calls are given as the source filed them. How the source made its calls: active means hit-call score of the fitted dose curve at least 0.9, where 1 is the maximum; inconclusive means response in the unintended direction; inactive means score below 0.9.

Each compound was assayed against human CYP1A1, CYP1A1 (gene 1543) (UniProt P04798) (assay: NVS_ADME_hCYP1A1: NovaScreen (NVS) CYP450-related Enzyme Activity (ADME) Assay for human CYP1A1 (AID 2283100)).
Sequence of human CYP1A1, CYP1A1 (gene 1543) (P04798 whole entry, looked up): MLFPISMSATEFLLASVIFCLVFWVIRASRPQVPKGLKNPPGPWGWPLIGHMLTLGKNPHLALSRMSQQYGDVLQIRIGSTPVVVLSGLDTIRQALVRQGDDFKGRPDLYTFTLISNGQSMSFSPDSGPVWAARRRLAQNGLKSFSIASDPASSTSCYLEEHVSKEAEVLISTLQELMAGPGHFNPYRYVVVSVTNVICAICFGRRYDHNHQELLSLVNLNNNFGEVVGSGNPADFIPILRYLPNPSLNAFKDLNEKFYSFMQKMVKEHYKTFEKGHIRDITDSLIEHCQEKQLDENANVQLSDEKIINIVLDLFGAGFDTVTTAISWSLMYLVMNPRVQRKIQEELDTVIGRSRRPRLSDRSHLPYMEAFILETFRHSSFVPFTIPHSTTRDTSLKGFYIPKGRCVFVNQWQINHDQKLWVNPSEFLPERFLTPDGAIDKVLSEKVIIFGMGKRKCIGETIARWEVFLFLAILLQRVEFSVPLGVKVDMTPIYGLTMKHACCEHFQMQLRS
Protocol: NVS_ADME_hCYP1A1 is a biochemical, single-readout assay that uses extracted gene-proteins in a cell-free assay. Measurements were taken 1 hour after chemical dosing in a 96-well plate.NVS_ADME_hCYP1A1 is one of one assay component(s) measured or calculated from the NVS_ADME_hCYP1A1 assay. It is designed to make measurements of enzyme activity, a form of enzyme reporter, as detected with fluorescence intensity signals by Fluorescence technology.Data from the assay component NVS_ADME_hCYP1A1 was analyzed into 1 assay endpoint. This assay endpoint, NVS_ADME_hCYP1A1, was analyzed in the positive analysis fitting direction relative to Acetonitrile as the negative control and baseline of activity. Using a type of enzyme reporter, loss-of-signal activity can be used to understand changes in the enzymatic activity as they relate to the gene CYP1A1. Furthermore, this assay endpoint can be referred to as a primary readout, because this assay has produced multiple assay endpoints where this one serves a enzymatic activity function. To generalize the intended target to other relatable targets, this assay endpoint is annotated to the cyp intended target family, where the subfamily is xenobiotic metabolism.
Binding assays used specific radioligands (tritiated, iodinated) with non-radioactive competitive displacement ligands in agonist or antagonist protocols (as indicated) and various reference compounds and inhibitors to titrate specific binding to receptors and transporters. Most enzyme assays (CYPs, kinases, phosphatases, proteases, HDACs) used recombinant protein and specific substrates (fluorescence mostly, some colorimetric and radioactive) and inhibitors, followed by a biochemical separation of substrate and product. All assays for the biochemical HTS were initially run in duplicate at a single concentration (10 uM for CYP450 assays and 25 uM for all others). Assay-chemical combinations meeting a pre-defined threshold (e.g., 30% inhibition and other criteria defined below) were then run in singleton concentration-response format with maximum concentration of 20 uM for CYPs and 50 uM for all others. Each assay was run with positive and negative controls, and concurrent controls on every plate. The follow-up (secondary) screen tested active chemical-pairs in concentration series, as well as a few additional assays not tested in the primary screen, some selected negative inactives, and several cases re-run in the concentration series for confirmatory purposes.

SMILES | AC50 | outcome
CNc1cnn(-c2cccc(C(F)(F)F)c2)c(=O)c1Cl | 6.11 µM (active) | –
C[Si](Cn1cncn1)(c1ccc(F)cc1)c1ccc(F)cc1 | 3.27 µM (active) | –
CCOC(=O)CC(SP(=O)(OC)OC)C(=O)OCC (stereo unspecified) | – | inactive
COc1ccc(C(=CC(=O)N2CCOCC2)c2ccc(Cl)cc2)cc1OC | 6.61 µM (active) | –
C#CC(C)(C)NC(=O)c1cc(Cl)cc(Cl)c1 | 2.56 µM (active) | –
C=C(C)[C@H]1Cc2c(ccc3c2O[C@@H]2COc4cc(OC)c(OC)cc4[C@@H]2C3=O)O1 | – | inactive
CCCOCC(=Nc1ccc(Cl)cc1C(F)(F)F)n1ccnc1 | 4.18 µM (active) | –
CSc1nc(NC(C)C)nc(NC(C)C)n1 | 6.84 µM (active) | –
CCOP(=S)(OCC)Oc1ccc2c(C)c(Cl)c(=O)oc2c1 | 0.352 µM (active) | –
CCOP(=S)(OCC)Oc1ccc([N+](=O)[O-])cc1 | 3.28 µM (active) | –
CCOP(=O)(NC(C)C)Oc1ccc(SC)c(C)c1 (stereo unspecified) | 4.81 µM (active) | –
